Pf growth 48h = inhibits P. falciparum growth in the first generation, 48 h. P. falciparum luciferase growth in erythrocytes, 48 h. Potency, µM (doses to about 28.7 µM), actives largely listed as inhibitors. 5.9% of 310,000 active
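Firefly luciferase activity from engineered P. falciparum reports growth; inhibitors lower the luminescent signal. Cultures contained 2% hematocrit erythrocytes at 0.1% final parasitemia.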
SARS PLpro yeast = inhibitors of SARS-CoV papain-like protease in yeast; S. cerevisiae expressing SARS-CoV PLpro, growth rescue; Potency, µM (doses to about 32.9 µM), usual class: activators; 0.19% of 330,000 active; AID 485353; calls by dose curve; further: nearly all actives have a fitted effect of over 55% in size
Sm TGR block = S. mansoni TGR enzyme inhibition; Potency, µM (series often up to 114 µM), actives largely listed as inhibitors; AID 485364; Q962Y6; purified TGR, DTNB reduction, TNB absorbance 405 nm; 3% of 360,000 active; further: nearly all actives have a fitted effect of over 60% in size
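Kinetic colorimetric format: TGR-catalysed, NADPH-driven DTNB reduction monitored via TNB absorbance. Enzyme dispensed at 20 nM; compound exposure 15 min at room temperature before reaction start.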
Pf growth 96h = inhibits malaria parasite growth, 96 h | P. falciparum luciferase reporter growth, 96 h | 6.9% of 320,000 active | Potency, µM (highest dose often 28.7 µM), usual class: inhibitors
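96 h incubation, 37 C, 5% CO2, of luciferase-reporter P. falciparum-infected RBCs (2% hematocrit, 0.05% parasitemia final) with test compounds; endpoint luminescence.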
Large screens that a line does not name were inactive. Only some compounds are listed: those with a hit (about 12% of all), similar ones and a draw of the others. Unless noted, the call rests on the fitted dose curve; in most records, active means well fitted curve in the direction sought with a large enough effect; inconclusive means small, poorly fitted or top-dose-only effect, or another doubt; inactive means no such curve, though single readings can be large; an effect the other way counts as inactive or inconclusive.

CN(C)CCCN(C(=O)CCOc1ccccc1)c1nc2c(F)cccc2s1	Sm TGR block 0.4µM
CCOC(=O)c1c(C)[nH]c(C)c1S(=O)(=O)N(C)CC(=O)NCc1ccc(F)cc1	none
CCN(CC)S(=O)(=O)c1ccc2oc(Nc3ccc(OC)cc3)nc2c1	Pf growth 48h inconclusive, Pf growth 96h inconclusive
Cc1cccc2nc(-c3cccc(NS(=O)(=O)c4ccccc4)c3)cn12	none (no result: Pf growth 48h, SARS PLpro yeast, Pf growth 96h)
COc1cccc(NC(=O)N2C3CCCC2CC(NC(=O)C2CC2)C3)c1 (centres undefined)	Pf growth 96h 1.5µM
CCN1CCN(c2oc(-c3ccccc3C)nc2S(=O)(=O)c2ccccc2)CC1	Pf growth 48h inconclusive, Pf growth 96h 9.28µM
CCN(CC)CCNC(=O)c1cc(S(=O)(=O)N2CCc3ccccc32)cn1C	none
CCCn1c(N)c(C(=O)CSc2nc(C)cs2)c(=O)[nH]c1=O	none (no result: Pf growth 96h)
CSc1ncc(/C=C2/C(=O)NC(=O)N(c3ccc(Cl)cc3)C2=O)cn1	Sm TGR block 5.6µM
CCN(CC)S(=O)(=O)c1ccc(Cl)c(NC2=NCCCCC2)c1	Pf growth 48h inconclusive
Cc1ccc(NC(=O)c2ccccc2Cl)cc1-n1cnnn1	none
COc1ccc(-n2nc(C(=O)NCC(=O)Nc3cccc(Cl)c3)c3ccccc3c2=O)cc1	Pf growth 48h 9.28µM, Pf growth 96h 11.7µM
CCOc1ccccc1C1c2[nH]c3ccccc3c2C[C@H]2C(=O)N(C3CC3)CC(=O)N12 (some centres undefined)	Pf growth 48h inconclusive, Pf growth 96h 9.3µM
CCN1CCCc2cc(CN(CCN3CCOCC3)C(=S)Nc3cccc(C)c3)ccc21	Pf growth 48h inconclusive, Pf growth 96h 11.7µM
O=C(c1cccs1)c1cn(CCOc2ccccc2Cl)c2ccccc12	none (no result: Pf growth 48h, SARS PLpro yeast, Pf growth 96h)
O=C(O)/C=C\C(=O)Nc1ccccc1F	none
OCC1(Cc2ccccc2C(F)(F)F)CCN(Cc2ccc3c(c2)CCO3)CC1	Pf growth 48h 11.7µM, Pf growth 96h inconclusive
Cc1ccc(NNC(=O)C(O)(c2cccc(C(F)(F)F)c2)c2cccc(C(F)(F)F)c2)cc1	Pf growth 48h 13.1µM, Pf growth 96h inconclusive
Cc1ccc(NS(=O)(=O)c2ccc(C(=O)Nc3nncs3)cc2)cc1	none (no result: Pf growth 48h, Sm TGR block, Pf growth 96h)
Cc1ccccc1CC(=O)NC1CCCCCC1	Pf growth 96h inconclusive
Cc1ccc(CC(=O)N/N=C/c2ccc(OC(=O)c3ccc([N+](=O)[O-])cc3)cc2)cc1	Pf growth 96h inconclusive
Nc1ccc2c(c1)OC1(CCCCC1)O2	Sm TGR block 14.1µM
Cc1c(N=C2NN=C(c3ccc(Cl)cc3)CS2)c(=O)n(-c2ccccc2)n1C	Pf growth 48h inconclusive, Pf growth 96h inconclusive
CCOC(=O)C1CCN(C(=O)CCS(=O)(=O)c2ccc3c(c2)CC(C)N3C(=O)CC)CC1 (centres undefined)	Sm TGR block inconclusive, Pf growth 96h inconclusive
COc1cc(NC(=O)c2cc(S(=O)(=O)N3CCc4ccccc43)cn2C)cc(OC)c1OC	Pf growth 48h 12µM
COc1ccc(NC(=O)COc2coc(CN3CCCc4ccccc43)cc2=O)cc1	Sm TGR block inconclusive, Pf growth 96h inconclusive
C=CCn1c(Cc2ccccc2)nc2c(cnn2-c2ccccc2)c1=O	Pf growth 48h inconclusive
O=C(NCCOc1ccccc1Cl)c1ccc2c(c1)S(=O)(=O)c1cc(Cl)ccc1C2=O	none (no result: Pf growth 48h, Sm TGR block, Pf growth 96h)
Cc1ccc(S(=O)(=O)N(C)c2ccc(C(=O)NCCc3ccccc3)cc2)cc1	Pf growth 48h inconclusive, Pf growth 96h 10µM
CC(c1ccccc1)n1cc(C(=O)NCc2ccncc2)nn1 (centres undefined)	none
CN(C)S(=O)(=O)c1ccc(N2CCCC2)c(C(=O)Nc2nc(-c3ccc(F)c(F)c3)cs2)c1	Pf growth 48h inconclusive, Pf growth 96h 10.4µM
COCCCn1c(=O)c2ccccc2n(Cc2cc(C(=O)OC)ccc2OC)c1=O	Pf growth 48h 7.38µM
CC(NC(=S)NC1CCC(C(C)(C)C)CC1)c1ccccc1 (centres undefined)	Pf growth 48h 7.4µM, Pf growth 96h 9.3µM
O=NN(CCCl)C(=O)NC1CCCCC1	none (no result: SARS PLpro yeast, Sm TGR block)
COc1cc(NC(=O)Cc2ccc(S(=O)(=O)N3CCOCC3)s2)c(OC)cc1Cl	Pf growth 48h inconclusive, Sm TGR block inconclusive, Pf growth 96h 8.28µM
Cc1cc([N+](=O)[O-])cc(C)c1OCC(=O)N/N=C/c1ccc(OC(=O)c2ccccc2)cc1	Pf growth 48h inconclusive, Pf growth 96h 2.08µM
COc1cccc(CNC(=O)C(=O)NCC(c2cccs2)S(=O)(=O)c2cccs2)c1 (centres undefined)	Sm TGR block 25µM (no result: Pf growth 48h, SARS PLpro yeast, Pf growth 96h)
CCC(CC)NC(=O)Cc1ccc(S(=O)(=O)N2CCOCC2)s1	none (no result: Pf growth 48h)
O=C(Cc1cccs1)Nc1nc2c(ccc3ccccc32)s1	none (no result: Pf growth 96h)
CC(C)OP(=O)(c1ccc(N(C)C)cc1)C(Nc1ccccc1)c1cccnc1 (centres undefined)	Pf growth 48h inconclusive
CC(Sc1nnc(-c2ccco2)n1C)C(=O)N1C(C)CCCC1C (centres undefined)	Pf growth 48h inconclusive, SARS PLpro yeast inconclusive, Sm TGR block inconclusive
COc1cccc(CNC(=O)C(=O)NCC(c2ccco2)S(=O)(=O)c2cccs2)c1 (centres undefined)	Sm TGR block 4µM (no result: Pf growth 48h, SARS PLpro yeast, Pf growth 96h)
CCOC(=O)c1cc(OC(=O)c2cccc(F)c2)n(-c2ccccc2)n1	none (no result: Pf growth 48h, SARS PLpro yeast, Pf growth 96h)
Cc1ccc(S(=O)(=O)NCCSc2nnnn2-c2ccc(Cl)c(C(=O)O)c2)cc1	none (no result: Pf growth 48h, SARS PLpro yeast, Pf growth 96h)
Cc1c(N=C2NN=C(c3c[nH]c4ccccc34)CS2)c(=O)n(-c2ccccc2)n1C	Pf growth 48h 4.15µM, Pf growth 96h inconclusive
Cc1nc2ccc(S(=O)(=O)NC(C(=O)N3CCN(c4ccc(Cl)cc4)CC3)C(C)C)cc2s1 (centres undefined)	none (no result: Pf growth 48h, SARS PLpro yeast, Pf growth 96h)
CCc1ccc(NC(=S)NC2CC3CCCC(C2)N3Cc2cccs2)cc1 (centres undefined)	Pf growth 48h inconclusive, Pf growth 96h 2.1µM
O=C(OCc1cc(Cl)cc2c1OCOC2)c1cccnc1Cl	none (no result: Pf growth 48h, Sm TGR block, Pf growth 96h)
O=C(CCOc1ccccc1)N(Cc1cccnc1)c1nc2ccc(F)cc2s1	Sm TGR block 4µM (no result: Pf growth 48h, SARS PLpro yeast, Pf growth 96h)
COC(=O)CN1C(=O)[C@H]2[C@@H](c3ccc(C)o3)N3C(=O)CN(Cc4ccc(-c5ccccc5)cc4)C(=O)[C@@]3(C)[C@H]2C1=O	Sm TGR block 10µM
O=C(Nc1ccccc1C(=O)NCc1cccnc1)c1ccco1	none (no result: Pf growth 48h)
COc1ccc(-n2nc(C(=O)NCC(=O)Nc3cc(OC)c(OC)c(OC)c3)c3ccccc3c2=O)cc1Cl	Pf growth 48h inconclusive
C[Si](C)(C)O[Si](C)(C)C	none (no result: SARS PLpro yeast, Sm TGR block)
CCOC(=O)c1c(C)[nH]c(C)c1C(=O)CN1C(=O)NC(CC(C)C)C1=O (centres undefined)	Pf growth 48h 9.3µM
CCn1c(CNC(=O)c2ccco2)nnc1SCC(=O)Nc1cc(F)ccc1C	none
Cc1ccc(N(CC(=O)NCc2ccncc2)S(C)(=O)=O)cc1Cl	none (no result: Pf growth 96h)
C=C(C)CSc1nc(N)c(C#N)c(-c2ccc(C)cc2)c1C#N	Pf growth 48h inconclusive, Sm TGR block 35µM (no result: SARS PLpro yeast, Pf growth 96h)
O=C(CCCN1C(=O)C(c2ccccc2)Oc2cccnc21)NCc1ccccc1F (centres undefined)	Pf growth 48h inconclusive, Pf growth 96h 2.08µM
CCN(CC)CCCCCC(=O)Nc1ccccc1C(=O)Nc1ccccc1	Pf growth 96h 10µM
CN1CCN(C(=O)C2=C[C@@H](c3ccc(C(F)(F)F)cc3)C[C@@H](OCCCCO)O2)CC1	Pf growth 48h inconclusive, Sm TGR block 44.7µM
